From PubChem BioAssay AID1117361 (Southern Research Institute, 2015)
About 900 (25%) of roughly 3,600 compounds were called active. How the calls were made is not given here. The list is a sample of the results. Entries with a potency or affinity are not part of this list.

These compounds were tested against Protein Tat (Human immunodeficiency virus type 1 group M subtype B (isolate HXB2)) (UniProt P04608) (assay: HIV-1 Tat–TAR interaction blockers – biochemical, fluorescence polarization, FAM-labeled TAR RNA, counter-screen for Vif-APOBEC3G degradation inhibitor project, dose response (AID 1117361)). Details: Tat-TAR RNA binding; series mostly up to 100 µM.
`O=C(CNS(=O)(=O)c1ccc(Br)s1)N1CCCC1` was tested, and the outcome was “inactive”. For `CCCCCC(=O)Nc1nnn(CCC)n1`, the outcome was “inactive”. `Cc1ccc(-n2nc(-c3ccc(N)cc3)cc2N)cc1` was tested, and the outcome was “inactive”. For `CCOCC(=O)Nc1ccc(C)c(Cl)c1`, the outcome was “inactive”. `Cc1ccc(S(=O)(=O)Nc2cc(NC(=O)CN3CCOCC3)ccc2Cl)cc1` was tested, and the outcome was “inactive”. In the case of `CCOC(=O)N1CCN(C(=O)c2cnn(-c3ccccc3)c2NC(=O)c2ccccc2F)CC1`, the outcome is reported as “inactive”. `Cc1ccc(C=Nc2ccccc2C(N)=O)s1` was tested, and the outcome was “inactive”. In the case of `O=C(Nc1ccc(F)cc1F)NC1CCN(S(=O)(=O)c2ccc(F)cc2)CC1`, the outcome is reported as “inactive”. For `Cc1nc(-c2noc(-c3ccccc3Cl)n2)c(C(F)(F)F)o1`, the outcome was “inactive”. With `O=C(Cn1cncn1)N/N=C/c1ccccc1Cl` the outcome was “inactive”. With `CCOc1cccc(-c2cc(=O)[nH][nH]2)c1` the outcome was “inactive”. With `Cc1csc(NC(=O)C(NS(=O)(=O)c2ccc(Br)s2)c2ccccc2)n1` (stereo unspecified) the outcome was “inactive”. `CC(=O)c1c(C)[nH]c(C(=O)OCC(=O)C(C)(C)C)c1C` was tested, and the outcome was “inactive”. For `CCOC(=O)c1c(C)[nH]c(C(=O)OCC(=O)Nc2sc(C(=O)N(C)C)c(C)c2C(=O)OCC)c1C`, the outcome was “inactive”. `CCCOc1ccc2oc(=O)c3c(c2c1)CCCN3C(=O)CN1CCc2ccccc2C1` was tested, and the outcome was “inactive”. `COC1=CC(=O)C(C2CC(=O)c3c(O)cc(O)cc3O2)=CC1=O` (stereo unspecified) was tested, and the outcome was “inactive”. In the case of `COc1cc(Cl)c(C)cc1NC(=O)COc1cc(C)nc(C(C)C)n1`, the outcome is reported as “inactive”. `O=C(CCC(=O)N1CCN(S(=O)(=O)c2ccccc2)CC1)NC1CCCc2ccccc21` (stereo unspecified) was tested, and the outcome was “inactive”. For `CCOc1ccc(-c2nc(CN3CCCCC3CCn3cccn3)c(C)o2)cc1` (stereo unspecified), the outcome was “inactive”. `N#CCSc1nc2sc3c(c2c(=O)n1C1CCCCC1)CCCC3` was tested, and the outcome was “inactive”. `CN(C)[C@H]1N(C(=O)c2ccc(Br)cc2)N=C2c3ccccc3S(=O)(=O)N21` was tested, and the outcome was “inactive”. With `COc1cc(C2NC(=O)NC(C)=C2C(=O)OCC2CCCO2)ccc1O` (stereo unspecified) the outcome was “inactive”. With `COc1ccc(NC(=S)N(CCCN2CCCC2)Cc2ccco2)cc1` the outcome was “inactive”. `CCCCCC(=O)N1C[C@@H](n2cc(C3CC3)nn2)[C@H](O)C[C@@H]1c1ccc(C)cc1` was tested, and the outcome was “inactive”. With `O=C(O)CCN1CCOCC1` the outcome was “inactive”. `COc1cccc(OC)c1C(=O)NC(C)C12CC3CC(CC(C3)C1)C2` (stereo unspecified) was tested, and the outcome was “inactive”. In the case of `Brc1ccc(-c2nnc(-c3cccc(Br)c3)o2)cc1`, the outcome is reported as “inactive”. `O=C1OC(c2ccc(Br)cc2)=N/C1=C\N1CCCCC1` was tested, and the outcome was “inactive”. With `CCn1c(SC(C)C)nnc1-c1cc(-c2ccccc2)sc1N` the outcome was “inactive”. In the case of `COCCNC(=O)Cn1ncc2ccsc2c1=O`, the outcome is reported as “inactive”. `Cc1ccc(OCCC(=O)OCC(=O)c2ccc3c(c2)NC(=O)CO3)cc1` was tested, and the outcome was “inactive”.
